Results: publication PMC4336329 (PLoS ONE, 2015)
About 14,000 (4.5%) of roughly 310,000 compounds showed an effect of 50% or more. The effect is printed as a negative number. What follows is part of a selection rich in strong results, with near analogues and random picks from the rest.

biological target: human ether-à-go-go-related gene (hERG) potassium channel (human, UniProt Q12809); experiment: primary screen, population patch clamp on CHO cells stably expressing hERG; higher = less effect of the substance
Sequence (Q12809 whole entry, looked up): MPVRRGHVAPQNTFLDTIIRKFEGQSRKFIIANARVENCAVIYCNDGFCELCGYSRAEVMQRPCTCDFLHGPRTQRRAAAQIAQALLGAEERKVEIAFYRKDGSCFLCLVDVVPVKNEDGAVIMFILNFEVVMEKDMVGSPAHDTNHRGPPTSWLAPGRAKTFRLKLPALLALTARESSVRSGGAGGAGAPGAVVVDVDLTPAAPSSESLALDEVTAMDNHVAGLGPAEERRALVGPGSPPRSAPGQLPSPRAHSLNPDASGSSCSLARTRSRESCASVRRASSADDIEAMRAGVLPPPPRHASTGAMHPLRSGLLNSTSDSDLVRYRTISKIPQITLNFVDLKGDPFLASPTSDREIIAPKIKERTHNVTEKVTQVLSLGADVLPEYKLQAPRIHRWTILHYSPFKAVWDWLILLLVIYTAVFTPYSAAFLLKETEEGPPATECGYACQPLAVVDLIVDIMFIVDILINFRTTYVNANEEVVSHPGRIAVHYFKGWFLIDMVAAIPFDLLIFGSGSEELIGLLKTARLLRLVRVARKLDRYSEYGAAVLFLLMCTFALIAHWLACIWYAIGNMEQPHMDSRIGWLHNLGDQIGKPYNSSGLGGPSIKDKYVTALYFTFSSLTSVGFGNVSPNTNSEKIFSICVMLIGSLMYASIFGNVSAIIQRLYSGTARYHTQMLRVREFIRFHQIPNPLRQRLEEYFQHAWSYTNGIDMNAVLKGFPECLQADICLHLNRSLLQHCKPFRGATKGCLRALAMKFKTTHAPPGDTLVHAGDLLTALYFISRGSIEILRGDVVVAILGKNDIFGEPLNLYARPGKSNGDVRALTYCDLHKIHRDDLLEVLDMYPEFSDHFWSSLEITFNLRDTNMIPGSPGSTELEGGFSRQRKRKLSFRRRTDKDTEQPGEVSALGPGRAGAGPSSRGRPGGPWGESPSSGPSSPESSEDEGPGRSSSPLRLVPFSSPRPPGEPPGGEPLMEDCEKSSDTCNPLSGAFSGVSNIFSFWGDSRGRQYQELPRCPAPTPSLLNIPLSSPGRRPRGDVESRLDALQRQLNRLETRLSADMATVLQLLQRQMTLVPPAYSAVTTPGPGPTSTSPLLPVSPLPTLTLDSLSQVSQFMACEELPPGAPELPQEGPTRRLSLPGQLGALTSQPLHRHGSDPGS
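Further: peak tail current of the secondary pulse compared with the same well before compound.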

Compound	hERG current change (%, negative = inhibition) at 10uM [%]
CS(=O)(=O)Nc1ccc(C2=NN(C(=O)C3CCCCC3)C(c3cccs3)C2)cc1 (centres unmarked)	-22.8
CC(/C=C/c1ccccc1)=N\NC(=O)CNC(=O)c1ccccc1Cl	7.15
Cc1ccc2nc(N(CCCN(C)C)C(=O)c3ccc(Br)s3)sc2c1.Cl	-44.3
CCOC(=O)c1c(C)[nH]c(C(=O)COC(=O)CNS(=O)(=O)c2ccc(C)cc2)c1C	11.8
COC(=O)C1=C(C)N(Cc2ccccc2)C(=NCC(C)C)N[C@H]1c1ccccc1	-55.9
COc1ccc2cc3cc(C(=O)NCCCN4CCc5ccccc5C4)sc3nc2c1	-32.7
O=C(COC(=O)c1cccnc1Cl)NCC1CCCO1 (centres unmarked)	10.8
CCOc1ccc(N(C(=O)/C=C/C(=O)Nc2cc(C)on2)C(C(=O)NC2CCCC2)c2ccccc2C)cc1 (centres unmarked)	-6.96
CCn1c(COc2ccccc2C)nnc1SCC(=O)OC	-9.68
Cc1ccccc1C(=O)c1cccn1CC(=O)NCCCN1CC(C)CC(C)C1 (centres unmarked)	-72.1
COc1cc2cc(C(=O)NCCc3ccccc3)[nH]c2cc1OC	19.2
C=CCN=C1CC(C)(C)CC(=O)/C1=C(\O)CCCN1C(=O)c2ccccc2C1=O	-23.5
CCN1CCN(CCCNC(=O)c2cc3c(=O)oc4ccc(C)cc4c3s2)CC1	-19.1
O=C(CSc1nnc(-c2ccco2)n1Cc1ccco1)NCc1ccccc1	-50.8
O=C(Nc1ccncc1)c1cc(S(=O)(=O)N2CCCCC2)ccc1Cl	-56.2
O=C(NC1CCCCC1)c1cc([N+](=O)[O-])ccc1N1CCOCC1	-13.8
CN(C)CCn1c2c(c(SCC(=O)Nc3ccccc3)nc1=O)CCCC2	-26.7
c1ccc(C[C@H]2CNCCN2CCc2cccc3ccccc23)cc1	-35.6
CCCN(CCC)C1=CC(=[N+]2CCCC2)CC(C)(C)C1.[I-]	-72.4
COc1ccc(OCC(=O)Nc2cc(-c3nn4c(C)nnc4s3)ccc2C)cc1	-4.85
CCOCCn1c(SC(C)C(C)=O)nc2c1c(=O)[nH]c(=O)n2C (centres unmarked)	-42.8
Cc1nc2nc(C)c(CCC(=O)NCCC3=CCCCC3)c(C)n2n1	4.49
Cc1cc(C)n2nc(SCCOc3ccc(F)cc3)nc2n1	-68.8

Compound	hERG current change (%, negative = inhibition) at 10uM [%]
COc1ccc(N2C(=O)CC(N3CCN(C4CCc5ccccc5C4)CC3)C2=O)cc1 (centres unmarked)	-61.7
CSc1nc(C)cc(C)c1S(=O)(=O)c1ccccc1C	7.41
COc1ccc(Nc2nc3[nH]c(=O)cc(O)c3s2)cc1	14.2
COc1ccccc1NC(=O)Nc1ccnn1C1CCCCC1	-12.7
COCC(C)N=C1NN=C(c2cccs2)C(CC(=O)O)S1 (centres unmarked)	20
Cc1ccc(S(=O)(=O)N2CCCN(C(=O)c3ccc(-n4cccn4)cc3)CC2)cc1	-74.2
COc1ccc(OC)c(-n2nnnc2SCC(=O)NCCc2ccccc2)c1	-20.3
Cc1cccc2[nH]c3c(N4CCN(C(=O)c5ccco5)CC4)ncnc3c12	-27
CN(C)CCCN1c2ccccc2Sc2ccccc21.Cl	-28.1
CCOC(=O)c1[nH]c2ccc(OC)cc2c1NC(=O)CCN1CCC(C)CC1	-22.8
CN1CCN(c2ccc(NC(=O)CN3CCOCC3)cc2F)CC1	24.5
CC(=O)Nc1ccc(OCC(O)CN2CCN(S(=O)(=O)c3ccc(NC(C)=O)cc3)CC2)cc1 (centres unmarked)	-8.63
COC(=O)C1=NN(C(=O)c2cccc(Cl)c2)C(O)(C(C)(C)C)C1 (centres unmarked)	8.11
COc1ccc(CCNC(=O)COc2ncnc3ccccc23)cc1OC	16.3
C[C@H]1CCCC(=O)CCCCCc2cc(O)cc(O)c2C(=O)O1	-0.0905
Cc1ccc2c(C)c(C(=O)N3CCC(N4CCC(C(=O)NC5CC5)CC4)CC3)oc2c1	-59.1
COc1ccccc1N1CCN(C2CCN(C(=O)c3cccs3)CC2)CC1	-38.2
O=C1CCCc2c1cc(C(=O)Nc1ccc(Cl)cn1)c(=O)n2-c1ccccc1	-60.1
CCCOC1CCCN(C(=O)c2ccc3oc(C(C)C)nc3c2)C1 (centres unmarked)	3.64
Cn1c2c(c(=O)n(C)c1=O)C(NC(=O)c1ccco1)(C(F)(F)F)C(=O)N2 (centres unmarked)	16.3
CCN(CC)CCNC(=O)c1cc(-c2ccco2)nc2ccccc12.Cl	-65.5
COC(=O)c1cccc(Cn2cc([N+](=O)[O-])cn2)c1	8.41
O=C(NCCCCc1ccccc1)C12CN(Cc3ccccc3)CC1C(c1cccc([N+](=O)[O-])c1)=NO2 (centres unmarked)	-6.27

Compound	hERG current change (%, negative = inhibition) at 10uM [%]
O=C(NCC(=O)N(CCN1CCOCC1)C(C(=O)NC1CCCC1)c1cccnc1)c1cccs1 (centres unmarked)	13.1
CCN(CC(=O)NC(=O)Nc1ccccc1F)Cc1ccccc1	12.4
Cc1cc(Cl)c2oc(C(=O)N3CCC(O)(c4ccccc4)CC3)c(C)c2c1	8.87
COc1ccccc1C(=O)Nc1ccnn1C1CCN(C(=O)C2CCOC2)CC1 (centres unmarked)	-35.9
CCCn1c(SCC(=O)Nc2cccc(C(=O)OCC)c2)nnc1-c1ccoc1C	-2.61
CCC(=O)n1nc(-c2ccco2)nc1N	10.8
COC(=O)c1cc(-c2ccc(Cl)cc2Cl)n[nH]1	14.1
COc1ccc2nc(N(CCN(C)C)C(=O)c3ccc4c(c3)OCCO4)sc2c1.Cl	-35.3
O=C(CCC(=O)Nc1ccccc1)NNC(=O)c1ccco1	8.99
O=C(/C=C/c1c(Cl)cccc1Cl)N1CCN(c2ncccn2)CC1	-72.7
CCCn1c(NCc2ccc(N(C)C)cc2)nc2ccccc21	-40.2
COc1ccc(Cl)cc1Nc1nc(N)c2ccccc2n1.Cl	20.4
COc1ccc(C(=O)[C@H]2[C@H]3C(=O)N(c4ccccc4)C(=O)[C@H]3C3C=CC=NN32)cc1 (some centres unmarked)	4.94
COc1cccc(N(CC(=O)NC(C)c2ccccc2)S(C)(=O)=O)c1 (centres unmarked)	22.3
CCOC(=O)c1cc(-c2nnc(SCC(=O)Nc3ccc(F)cc3)o2)c(C)nc1C	7.9
O=C(CSc1cn(Cc2cccc(F)c2)c2ccccc12)NCc1ccc(F)cc1	9.86
CC1=C(C(=O)OCc2ccccc2)C(c2ccccc2-c2ccccc2)NC(=O)N1CCCCCC(=O)O (centres unmarked)	-63.1
COc1ccccc1NC(=O)CN1CCN(CC(=O)Nc2ccc(OCc3ccccc3)cc2)CC1	-25.1
COc1ccc2[nH]c(=O)c(CN(CCN3CCCC3)C(=O)Nc3ccccc3Cl)cc2c1	-47.6
Cc1ccc(C(O)Cn2nc(C)cc2C)cc1 (centres unmarked)	13.7
CC(C)COP(=O)(c1ccc(N(C)C)cc1)C(O)c1ccc(Br)cc1 (centres unmarked)	8.63
O=c1[nH]c(CN2CCOCC2)nc2ccccc12	0.449
O=C(c1c(F)cccc1F)N1CCN(CCOc2ccccc2)CC1	-8.2

Compound	hERG current change (%, negative = inhibition) at 10uM [%]
Cc1cccc(OCC(=O)N2CCN(c3nnc(-c4ccccc4)c4ccccc34)CC2)c1	-69.7
O=C(CSc1nc2cc(Cl)c(Cl)cc2[nH]1)c1ccc2c(c1)OCO2	7.8
CCCc1nnc(NC(=O)c2ccncc2)s1	-3.78
CCn1c(CNc2ccc(F)cc2)nnc1SCCN1CCCCC1	-12.1
CCC(=O)N=c1sc2c(OC)ccc(OC)c2n1C	11
CC1CC(C)CN(C(=O)/C(=C\c2ccccc2)c2ccccc2)C1 (centres unmarked)	-27.4
CN(CC1CCCN(CCc2ccc(F)cc2)C1)C(=O)CCC(F)(F)F (centres unmarked)	-63
CCN(CC(=O)NCc1ccc(Cl)cc1)S(=O)(=O)c1ccc(F)cc1	-19.1
Cc1cccc(C2C3=C(CCCC3=O)N=C3c4ccccc4C(=O)C32)c1 (centres unmarked)	-0.327
CC(C)[C@@H](C(=O)NCC1CCC(C(=O)O)CC1)n1nnc2ccccc2c1=O (some centres unmarked)	19.1
Cc1ccc(Cn2c(C(CO)Nc3nc(-c4ccc(F)cc4)cs3)nc3ccccc32)cc1 (centres unmarked)	15.4
Cc1cccc2sc(N(CCCN(C)C)C(=O)c3ccc4ncsc4c3)nc12	-45
CCOC(=O)C1CCCN(C2=NC(=O)/C(=C/c3ccc(N(C)C)cc3)S2)C1 (centres unmarked)	-24.9
CC(=O)c1ccc(NC(=O)c2ccc(COc3ccccc3[N+](=O)[O-])o2)cc1	-8.46
COc1ccc(N2CCN(C(=O)c3cc(C)on3)CC2)cc1	6.64
CCOc1ccccc1CNC(=O)CCNS(=O)(=O)c1ccc2[nH]c(=O)oc2c1	-2.89
NC(=O)c1ccsc1NC(=O)c1cccs1	-13.6
CS(=O)(=O)O.Clc1cccc2c1Sc1ccccc1CC2N1CCNCC1 (centres unmarked)	-72.4
O=C(CCC1CCCN(Cc2cccc3c2OCO3)C1)NCc1ccc(F)c(F)c1 (centres unmarked)	-74.4
O=C(O)c1ccc([N+](=O)[O-])c(CS(=O)(=O)c2ccc(Cl)cc2)c1	6.82
